# KB-V1 MDR tox = KB-V1 MDR subline cytotoxicity. 400,000 tested, 3.4% active. KB-V1 MDR cells viability, CellTiter-Glo, 72 h. Potency, µM (series often up to 46.1 µM), most hits filed as cytotoxic; also: nearly all actives have a fitted effect of over 60% in size
#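 Cells of the MDR subline KB-V1 are plated, dosed with compound at multiple concentrations, and incubated 72 h at 37 degrees C; CellTiter-Glo is then added and luminescence read after 10 min.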
# HT1080NT lethal = kills 2HG-producing HT-1080-NT fibrosarcoma cells. HT-1080-NT fibrosarcoma viability, CellTiter-Glo ATP luminescence, 48 h. Potency, µM (titrated, usually from 46.1 µM), actives largely listed as cytotoxic. 360,000 tested, 1.6% active;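 also: NT is the 2HG producing partner of a matched IDH1 knockdown line; nearly all actives have a fitted effect of over 55% in size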
#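 HT-1080-NT; 750 cells/well; 5% FBS RPMI; 48 h compound, 37 degrees C; CellTiter-Glo luminescence; curve fitting and curve-class assignment.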
# HT1080 IDH1KD tx = toxicity to HT-1080 IDH1 knockdown cells (counter line); HT-1080 IDH1 knockdown viability, ATP luminescence, 48 h; Potency, µM (series often up to 46.1 µM), usual class: cytotoxic; 360,000 tested, 2% active
#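 Cytotoxicity counter-line: IDH1KD HT-1080, 48 h, CellTiter-Glo. Curves classed by r2, magnitude and activity.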
# IL1B secr inh = blocks inflammasome-driven IL-1 beta release. AID 743279. activity change, % at 57.5 µM. THP-1 LPS/ATP IL-1B secretion, AlphaLISA, 16 h; stronger effect = lower value. 360,000 tested, 4.7% active; in the data active = activity change below about -50%; inconclusive = mostly about -30% to -49%
#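 Secreted IL-1B measured by AlphaLISA bead assay after 16 h compound exposure of THP-1 cells; compounds (final up to 57.5 uM) added 1 h before LPS (250 ng/mL) and ATP (1.25 mM) stimulation; lower signal means less secretion.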
# KB-3-1 tox = kills parental KB-3-1 adenocarcinoma cells | KB-3-1 viability, CellTiter-Glo ATP luminescence, 72 h | Potency, µM (highest dose often 46.1 µM), actives largely listed as cytotoxic | 400,000 tested, 1.4% active; also: nearly all actives have a fitted effect of over 60% in size
#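 Screening of KB-3-1 cells (DMEM, 10% FBS, phenol-red free) ran from lowest to highest compound concentration; after 72 h at 37 °C viability was read luminescently and curves fitted.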
# Numbers stand for hits; - = inactive; ? = inconclusive; . = no result shown; [ ] = remark or other dose. Rows were chosen to be rich in hits. Some 8.8% of all compounds tested hit in one or more screens of this group. Unless noted, calls follow the shape of the dose curve; as a rule, active = well fitted curve in the direction sought with a large enough effect; inconclusive = small, poorly fitted or top-dose-only effect, or another doubt; inactive = no such curve, though single readings can be large; an effect the other way counts as inactive or inconclusive.
SMILES,KB-V1 MDR tox,HT1080NT lethal,HT1080 IDH1KD tx,IL1B secr inh,KB-3-1 tox
Cc1ccc(NC(=O)c2sc(N)nc2-c2ccc([N+](=O)[O-])cc2)c(C)c1,-,-,?,-,-
Cc1cccc(C)c1NC(=S)N1CCCN(Cc2ccc(F)cc2)C1,-,-,-,-51,-
Cc1cc(Cl)cc(C)c1OCCNCc1ccccc1,-,18µM,?,-96,-
C(=N\NC1=Nc2cccc3cccc1c23)/c1ccccn1,?,-,?,-,23µM
Cc1ccc(C(=O)CSC2=C(C#N)C(c3ccco3)CC(=O)N2)c(C)c1 (stereo unspecified),15µM,?,?,-,-
Cc1ccc(NC(=O)CC2Sc3ccccc3NC2=O)c(C)c1 (stereo unspecified),?,.,.,.,16.4µM
O=C(Nc1cccc2ccccc12)c1ccc([N+](=O)[O-])o1,?,?,13µM,-97.1,?
CCOc1ccc2nc(NC(=S)NCc3ccccc3)sc2c1,-,?,4µM,-,-
COc1ccc(-n2cnnc2SCc2cnc(-c3ccccc3)s2)cc1,16µM,-,-,-,-
COc1ccc(-c2nc3ccc(C)cn3c2NCc2ccccc2)cc1SC1CCCCC1,-,?,?,-,-
CCOC(=O)c1cccc(NC(=O)CCC(=O)N2CC(C)Oc3ccc(C)cc32)c1 (stereo unspecified),-,.,.,.,-
COC(=O)c1ccccc1S(=O)(=O)NNC(=O)Nc1ccccc1,-,-,-,-,-
COc1ccc(O)c(C(=O)CC(=O)c2ccc(F)cc2)c1,2.9µM,-,?,-,?
COC(=O)c1ccc(Oc2cc(C)nc(SC)n2)cc1,4.6µM,?,5.8µM,-,5.8µM
Cc1ccc(C(=O)NCCn2c(N)c(C#N)c3nc4ccccc4nc32)cc1,-,-,-,-,?
C=CCN(C)CC/C=C1\c2ccccc2CSc2ccccc21,-,?,-,-,-
CC(C)(C)c1ccc(OCCC(=O)OCC(=O)NC(=O)NC2CCCC2)cc1,-,?,?,-86.5,-
C=CC[n+]1ccnc2ccccc21,-,.,.,.,-
COc1ccc(C2C(=O)N(C3CCCCC3)CC(=O)N2C2CCCCC2)cc1 (stereo unspecified),-,-[9.24 µM],-,-,-
COc1ccc(N2CCN(S(=O)(=O)c3ccc(CC(C)C)cc3)CC2)cc1,-,.,.,.,-
CC(=O)N1CCn2c3ccc(C)cc3c3cccc1c32,?,-,-,-,-
COc1cc(-c2nc3cnccn3c2Nc2ccccc2)ccc1O,-,-,-,-,?
CSc1ncnc2c1ncn2CCCNCC(c1ccccc1)c1ccccc1,-,-,-,-,-
C[C@H](NC(=O)c1nc[nH]c1C(=O)N[C@@H](Cc1ccccc1)C(=O)OC(C)(C)C)C(=O)OC(C)(C)C,?,?,?,-,?
Cc1cc(N(CCO)CCO)ccc1C(c1ccc(N(CCO)CCO)cc1C)c1ccccc1Cl,-,-,-,-68,?
SMILES,KB-V1 MDR tox,HT1080NT lethal,HT1080 IDH1KD tx,IL1B secr inh,KB-3-1 tox
CCOC(=O)N1CCN(C(=O)CCCn2c(=S)[nH]c3ccc(Br)cc3c2=O)CC1,12µM,-,-,-,-
CCC(=O)Nc1cc2c(cc1C(=O)CC)OCCO2,20.6µM,-,-,-,-
Cc1cccc(N2CCN(C(=O)N3CCOCC3)CC2)c1C,?,16µM,?,-,21µM
CN(C)CCc1cc2c(c3c1ccc1ccccc13)OCO2,-,?,?,-95.9,?
Cn1c2cc(S(C)=O)sc2c2cnn(Cc3cccc(O)c3)c(=O)c21 (stereo unspecified),-,.,.,.,-
CCC1CCC2(CC1)NC(=O)N(CC(=O)Nc1ccc(OC)c(Cl)c1)C2=O (stereo unspecified),-,-,-,-,-
Cc1ccc(OCC(=O)N/N=C\c2c(C)[nH]n(-c3ccccc3)c2=O)c([N+](=O)[O-])c1,?,-,-,-,?
c1ccc2c(c1)-c1cccc3cncc-2c13,-,-,?,-84,-
CCOC(=O)c1[nH]c(C=O)c(C(=O)OCC)c1C,?,1.6µM,3.7µM,-,-
CSCCC(NC(=O)COc1ccccc1)C(=O)N1CCN(c2ccccc2F)CC1 (stereo unspecified),-,-,-,-,-
CCN1C(=O)C(O)(C2COC(C)(C)CC2=O)c2cc(Br)ccc21 (stereo unspecified),-,16µM,?,-,-
CC(C)C[C@H]1CNC(=S)N1C[C@H]1CCCN1C[C@H](Cc1ccccc1)N1C[C@H](Cc2ccc(O)cc2)N(CC2CCCCC2)C1=S,?,14.6µM,16.4µM,?,?
CC1CN(Cc2ccccc2)c2ccccc2NC1=S (stereo unspecified),20.6µM,-,-,-,?
Cc1ccsc1C(=O)OCC(=O)Nc1sccc1C(N)=O,18.4µM,-,-,-,-
CSc1ccc(C2C(C#N)=C(N)Oc3cc4c(cc32)OCO4)cc1 (stereo unspecified),4.61µM,17.8µM,?,-,-
COCCNc1oc(-c2cccs2)nc1S(=O)(=O)c1ccc(C)cc1,?,-,-,-,-
COc1ccc(-c2cc(C(=O)N(C)CC(=O)Nc3ccccc3C(F)(F)F)c3ccccc3n2)cc1OC,-,?,-,-,-
Cc1ccc(S(=O)(=O)N2CCCC2CNC(=O)C(=O)NCCN2CCOCC2)cc1 (stereo unspecified),-,-,-,-,-
CC(=O)Nc1cccc(-c2cc(NC=O)c3ncc(-c4ccc(C(C)=O)cc4)n3c2)c1,-,23µM,-,-,-
O=[N+]([O-])c1ccc(Cl)cc1NCC1CCCO1 (stereo unspecified),-,-,-,-,-
C=CCn1c(C)cc(-c2csc(N)n2)c1C,-,-,-,-,-
Clc1ccc(C2Nc3cccc4cccc(c34)N2)c(Cl)c1,-,-,-,-,?
COc1ccc(CNC(=O)O[C@H]2C[C@@H]3C(=O)N(c4ccccc4)C(=O)[C@@H]3[C@@H]3CN(S(=O)(=O)c4ccc(C)cc4)C[C@]23O)cc1OC,-,-,-,-,?
CC1=C(c2ccc(C)cc2)S(=O)(=O)N=C1N1CCN(c2ccccc2)CC1,-,.,.,.,-
CN(C)c1cccc(F)c1C(=O)NC(=O)Nc1ccc(Cl)cc1,1.8µM,?,?,-,3.7µM

# Screening results deposited in PubChem by National Center for Advancing Translational Sciences (NCATS).
